Records with an inconclusive call do not appear. Activity calls are given as the source filed them. The calls were made as follows: active = hit-call score of the fitted dose curve at least 0.9, where 1 is the maximum; inconclusive = response in the unintended direction; inactive = score below 0.9.

The record followed here is PubChem BioAssay (EPA / NIEHS).

Retinoic acid receptor RXR-alpha (Homo sapiens), sequence (P19793 whole entry, looked up, the tested form may be a part): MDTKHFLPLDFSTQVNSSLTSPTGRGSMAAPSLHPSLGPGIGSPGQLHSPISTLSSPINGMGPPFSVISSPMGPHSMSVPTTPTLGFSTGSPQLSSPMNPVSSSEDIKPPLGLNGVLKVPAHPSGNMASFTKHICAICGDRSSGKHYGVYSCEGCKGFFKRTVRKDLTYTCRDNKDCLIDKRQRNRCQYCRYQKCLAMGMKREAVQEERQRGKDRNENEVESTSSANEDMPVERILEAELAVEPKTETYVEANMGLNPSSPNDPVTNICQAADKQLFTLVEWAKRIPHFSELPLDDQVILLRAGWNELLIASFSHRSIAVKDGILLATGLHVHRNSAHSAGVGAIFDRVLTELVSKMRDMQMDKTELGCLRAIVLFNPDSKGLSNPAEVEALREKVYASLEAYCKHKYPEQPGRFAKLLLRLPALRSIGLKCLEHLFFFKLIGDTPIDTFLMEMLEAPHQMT

The test concerns the target Retinoic acid receptor RXR-alpha (Homo sapiens) (UniProt P19793). In words: OT_NURR1_NURR1RXRa_0480: Odyssey Thera (OT) 8-hour HEK293T Protein Complementation Assay for Nurr1/retinoid X receptor (RXR) (AID 2283385). How it is done: OT_NURR1_NURR1RXRa_0480 is a cell-based assay that uses HEK293T, a human kidney cell line, with measurements taken at 8 hours after chemical dosing in a 384-well plate.OT_NURR1_NURR1RXRa_0480 is one of one assay component(s) measured or calculated from the OT_NURR1_NURR1RXRa_0480 assay. It is designed to make measurements of protein fragment complementation, a form of binding reporter, as detected with fluorescence intensity signals by Protein-fragment Complementation technology.Data from the assay component OT_NURR1_NURR1RXRa_0480 was analyzed into 1 assay endpoint. This assay endpoint, OT_NURR1_NURR1RXRa_0480, was analyzed in the positive analysis fitting direction relative to DMSO as the negative control and baseline of activity. Using a type of binding reporter, measures of receptor for gain-of-signal activity can be used to understand the binding at the pathway-level as they relate to the gene RXRA. Furthermore, this assay endpoint can be referred to as a primary readout, because the performed assay has only produced 1 assay endpoint. To generalize the intended target to other relatable targets, this assay endpoint is annotated to the nuclear receptor intended target family, where the subfamily is non-steroidal.
Protein-fragment complementation assay, or PCA, is a method for the identification and quantification of protein-protein interactions. In the PCA, the proteins of interest ("bait" and "prey") are each covalently linked to fragments of a third protein (e.g. DHFR, which acts as a "reporter"). Interaction between the bait and the prey proteins brings the fragments of the reporter protein in close proximity to allow them to form a functional reporter protein whose activity can be measured.
With `CCC(C)=NO`, the compound was called inactive.

As to `O=C(OCc1ccccc1)c1ccccc1`, the compound was called inactive.

As for `O=C(O)/C=C\C(=O)O`, the compound was called inactive.

Turning to `C1=CCC=C1`, the compound was called inactive.

Consider `Nc1ccc(S(=O)(=O)Nc2cnc3ccccc3n2)cc1`, for which the compound was called inactive.

As to `CCOC(=O)c1ccccc1`, the result was inactive.

Turning to `C[Si](C)(C)O[Si](C)(C)O[Si](C)(C)C`, the call was inactive.

By AC50 is commonly meant the midpoint of the concentration-response curve, whichever way the signal moves. For `COC(=O)[C@]1(C)CCC[C@@]2(C)[C@H]1CC=C1C=C(C(C)C)CC[C@@H]12`, the half-maximal activity concentration (AC50) was 71.6 µM (active).

As to `CC[N+](CC)(CC(=O)Nc1c(C)cccc1C)Cc1ccccc1` (tested in a mixture with another compound), the compound was classed as inactive.

Consider `C=C1CC[C@H]2C[C@@H]1C2(C)C`, for which the compound was classed as inactive.

In the case of `CCCCC(CC)COC(=O)CS` (stereo unspecified), the AC50 was 50 µM (active).

In the case of `F[B-](F)(F)F`, the compound was called inactive.

As for `Oc1cccc2ccccc12`, the result was inactive.

For the compound `CC[N+](CC)(CC(=O)Nc1c(C)cccc1C)Cc1ccccc1`, the compound was called inactive.

Consider `Cc1cc(C)c(S(=O)(=O)O)cc1N=Nc1cc(S(=O)(=O)O)c2ccccc2c1O`, for which the outcome was inactive.

Regarding `Sc1nc2ccccc2s1`, the compound was called inactive.

`O=C(CC(C(=O)OC1CCCCC1)S(=O)(=O)O)OC1CCCCC1` (stereo unspecified): the compound was called inactive.

For `CCCCCC[C@@H](O)C/C=C\CCCCCCCC(=O)O`, the result was inactive.

`CC/C=C\CCO`: the call was inactive.

Take `Cc1cc(O)cc(C)c1Cl`: the result was inactive.

As for `O=C(Oc1ccccc1)c1ccccc1`, the AC50 was 75.8 µM (active).
